Reference: the supplement of paper PMC12636033
± gives the standard deviation of the averaged measurements. Whole data set: some 33,000 sequences, median “E-score (rank enrichment, -0.5 to 0.5)” near -0.0075, cut for the highest 2% near 0.23. Only a selection was taken, and the highest values are over-represented in it overall.

These sequences were tested on WT Max(13-93) synthetic (M65Nle) (assay: PBM 8-mer E-score (E-score (rank enrichment, -0.5 to 0.5)); higher = stronger preferential binding).
Description: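 Protein binding microarray (universal PBM chip covering all 10-mers in fixed probe flanks) with chemically synthesized human Max(13-93) bHLH-LZ analogs (not full-length Max) bearing noncanonical residues (hArg, Tha, Aib, Nle at 65) and aromatic Cys staples. Read-out per 8-mer (and its reverse complement): E-score (rank-based enrichment, -0.5 to 0.5) and Z-score of median probe intensity.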

| Sequence | PBM 8-mer E-score |
| --- | --- |
| ACTGGTTG | -0.086 ± 0.065 |
| AACGCGTA | 0.0664 ± 0.023 |
| ACGTGGTG | 0.392 ± 0.024 |
| AAATAACA | 0.198 ± 0.039 |
| ACCACATA | 0.00899 ± 0.073 |
| TCCGGTCA | -0.19 ± 0.054 |
| ATGTGCAC | 0.29 ± 0.059 |
| ATAACCAG | 0.113 ± 0.031 |
| CGCGACAC | 0.045 ± 0.063 |
| CTAACGCA | 0.12 ± 0.0043 |
| ACTAGACT | 0.0207 ± 0.063 |
| CCACGTAG | -0.0793 ± 0.044 |
| GAGATCAA | 0.0454 ± 0.094 |
| CTCGCGGC | -0.138 ± 0.055 |
| CCTTTTCA | 0.245 ± 0.15 |
| AGGTGTTA | 0.0454 ± 0.019 |
| CGGAACAG | -0.184 ± 0.097 |
| ACTTGATC | -0.0132 ± 0.16 |
| GCGTGGCC | 0.0675 ± 0.016 |
| ACCAATCG | 0.0164 ± 0.0081 |
| TCATACGA | 0.115 ± 0.021 |
| AGCGATAA | -0.115 ± 0.023 |

| Sequence | PBM 8-mer E-score |
| --- | --- |
| CGCTCGCC | -0.158 ± 0.02 |
| ACCATTAA | 0.284 ± 0.11 |
| ATTTCTAG | 0.0411 ± 0.07 |
| GACATGGC | 0.073 ± 0.098 |
| ACAACCCT | -0.0273 ± 0.068 |
| ACGAGTCG | -0.0792 ± 0.021 |
| GTCATAAA | 0.282 ± 0.021 |
| AGTGCGTG | 0.0848 ± 0.032 |
| CGTTAGGC | 0.0594 ± 0.11 |
| CGGGAAAC | -0.106 ± 0.079 |
| AGAAGAAA | -0.0012 ± 0.042 |
| CTTTTCTA | 0.0691 ± 0.035 |
| AATGCCTG | -0.0228 ± 0.16 |
| AGCGTGCG | 0.0436 ± 0.017 |
| CATGTTGA | 0.256 ± 0.1 |
| ATGTTTTG | 0.24 ± 0.066 |
| AGGAGCAT | 0.00459 ± 0.16 |
| ATCATTAG | 0.209 ± 0.02 |
| GACATATA | 0.0052 ± 0.075 |
| CAACAGGC | -0.126 ± 0.031 |
| CACGTGCC | 0.472 ± 0.0067 |
| ATTATCCC | 0.073 ± 0.014 |

| Sequence | PBM 8-mer E-score |
| --- | --- |
| ATGCGCAA | 0.1417 ± 0.00042 |
| AAGGTTCG | 0.00686 ± 0.047 |
| ACGTGCCC | 0.247 ± 0.032 |
| TCGTGGCA | 0.219 ± 0.1 |
| AGCCTAGG | -0.0541 ± 0.089 |
| ATGACAAC | 0.166 ± 0.029 |
| ATACATTG | 0.168 ± 0.05 |
| ACATATGT | 0.265 ± 0.11 |
| ACGTGGCG | 0.296 ± 0.05 |
| CAATGTGG | 0.133 ± 0.072 |
| ACGGGATG | -0.083 ± 0.16 |
| CGCTTAAG | -0.0549 ± 0.15 |
| TATGTGCA | 0.16 ± 0.02 |
| ACTATATA | 0.274 ± 0.0075 |
| CGATATAG | -0.0681 ± 0.07 |
| ATATGATG | 0.19 ± 0.03 |
| AGGTGTTG | -0.0777 ± 0.036 |
| CCTGTCGA | 0.00438 ± 0.055 |
| CTGAGGAA | -0.111 ± 0.035 |
| CCATGGTA | 0.0299 ± 0.078 |
| ACGCGCGT | 0.246 ± 0.012 |
| ATGGTGCG | -0.0696 ± 0.06 |

| Sequence | PBM 8-mer E-score |
| --- | --- |
| ATTTATAA | 0.241 ± 0.035 |
| CCGCCGAA | -0.156 ± 0.022 |
| AGGGTTTA | 0.152 ± 0.0074 |
| ATAATTAA | 0.22 ± 0.13 |
| CCAAACCA | 0.037 ± 0.03 |
| ATGATAAT | 0.251 ± 0.078 |
| GACGTGCC | -0.0759 ± 0.054 |
| ATTACATA | 0.24 ± 0.039 |
| ACCAGGGA | 0.0354 ± 0.19 |
| CCGACGCC | -0.139 ± 0.013 |
| GGACGCGA | -0.0617 ± 0.22 |
| AGCACTCC | 0.0118 ± 0.13 |
| GGAAAGCA | -0.0514 ± 0.036 |
| ATCTTGGA | -0.118 ± 0.068 |
| ACACGACA | 0.289 ± 0.1 |
| GAAGTAGA | 0.0186 ± 0.0018 |
| AATTAAGC | 0.0692 ± 0.079 |
| CAAGTAAC | 0.0157 ± 0.17 |
| CAAACAAA | 0.0821 ± 0.1 |
| TCGTGGAA | 0.163 ± 0.02 |
